Sampled rows, rich in hits. Any-hit rate of the full collection: about 0.86%.
NS1 inh – influenza NS1 inhibition. Potency, µM (top dose mostly 46.1 µM), for the others: at the highest dose activity, positive = more growth. actives 0.4% (n = 270,000); calls by dose curve; also: actives are rising curves; nearly all actives have a fitted effect of over 50% in size
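Read-out: OD600 growth recovery of NS1-expressing budding yeast. Cells grown overnight at 30C in -URA glucose medium, washed, resuspended and diluted 1:100 in 2% galactose assay medium, pH 6.0. Same strain lacking NS1 served as positive control.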
AmpC no deterg – inhibitors of E. coli AmpC beta-lactamase without detergent. AmpC nitrocefin hydrolysis, absorbance 480 nm, 0.0001% Triton. P00811. actives 0.52% (n = 330,000). Potency, µM (doses to about 57.1 µM), for inactives: at the highest dose activity change, negative = inhibition, most hits filed as inhibitors. AID 485341;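 also: plate controls were no compound for no effect and no enzyme for full effect; nearly all actives have a fitted effect of over 20% in size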
Target sequence (P00811 whole entry, looked up): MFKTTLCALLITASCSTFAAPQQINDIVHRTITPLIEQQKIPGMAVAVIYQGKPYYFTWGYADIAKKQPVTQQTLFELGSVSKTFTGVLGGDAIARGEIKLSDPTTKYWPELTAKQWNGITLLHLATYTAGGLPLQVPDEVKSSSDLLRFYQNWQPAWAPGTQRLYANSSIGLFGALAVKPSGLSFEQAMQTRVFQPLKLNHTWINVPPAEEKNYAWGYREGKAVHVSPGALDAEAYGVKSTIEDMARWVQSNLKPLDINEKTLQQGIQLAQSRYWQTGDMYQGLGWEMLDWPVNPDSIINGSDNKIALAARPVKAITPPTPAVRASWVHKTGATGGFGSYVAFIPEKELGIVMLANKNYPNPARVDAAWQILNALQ
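AmpC (5.3 nM in the dispensed reagent) in 20 mM phosphate pH 7.0 with 0.01% (detergent screen) or 0.0001% Triton X-100 was preincubated with compounds for 15 min at room temperature. Nitrocefin was then added from an 800 uM solution, and hydrolysis was followed at 480 nm.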
AmpC detergent – inhibitors of E. coli AmpC beta-lactamase with detergent. Potency, µM (top dose mostly 114 µM), for the others: at the highest dose activity change, negative = inhibition, hits mostly inhibitors. AID 485294. actives 0.041% (n = 370,000). P00811. AmpC hydrolysis of nitrocefin, absorbance 480 nm, 0.01% Triton;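 also: 0% = no-compound wells and -100% = no-enzyme wells; nearly all actives have a fitted effect of over 25% in size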
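20 mM phosphate pH 7.0 + 0.01% (detergent screen) or 0.0001% Triton X-100; 5.3 nM AmpC reagent; cpd preinc 15 min RT; nitrocefin (800 uM stock) to start; A480 q20 s × 4 min; Activity was normalised to no-enzyme and no-compound control wells.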
AMA1-RON2 inh – disrupts binding of P. falciparum AMA1 to RON2; AlphaScreen AMA1-biotinylated RON2 peptide binding; Potency, µM (series often up to 58.2 µM), without a hit: at the top dose activity change, negative = inhibition, hits mostly inhibitors; actives 0.2% (n = 360,000);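 also: 0% = vehicle wells and -100% = peptide control; nearly all actives have a fitted effect of over 45% in size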
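AMA1 (3D7) with his tag at 25 nM final met compounds first, then biotinylated RON2 peptide at 25 nM; detection used donor plus acceptor beads, 10 µg/mL apiece, read by AlphaScreen after 30 min at room temperature.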
* = called active by the depositor; ? = inconclusive; . = no result shown; [ ] = remark or other dose. Unless noted, calls follow the shape of the dose curve; as a rule, active = well fitted curve in the direction sought with a large enough effect; inconclusive = small, poorly fitted or top-dose-only effect, or another doubt; inactive = no such curve, though single readings can be large; an effect the other way counts as inactive or inconclusive. Potency is read from the fitted curve at half-maximal effect.

SMILES | NS1 inh | AmpC no deterg | AmpC detergent | AMA1-RON2 inh
COc1cc2c(cc1NC(=O)CSc1nc3ccccc3[nH]1)oc1ccccc12 | 10% | 7.9µM* | -1% | -2%
CCc1nc2ccc(C(=O)NCc3ccccc3OC)cn2c1N(CC)CCN(C)C | . | . | . | -2%
O=C(Nc1ccc(-c2cn3ccsc3n2)cc1)C1COc2ccccc2O1 (stereo not given) | -18% | 16µM* | ? | -7%
CCCCCc1cc(=O)oc2c(C(CCN(CC)CC)c3ccc(N(C)C)cc3)c(OC)cc(OC)c12 (stereo not given) | 11% | 206% | 8% | 25µM*
CCCC(=O)Nc1ccc(Cl)c(NC(=O)c2cccnc2)c1 | -7% | 0.16µM* | -3% | 0%
CCC(NS(=O)(=O)c1ccc2c(c1)Cc1cc(S(=O)(=O)NC(CC)C(=O)O)ccc1-2)C(=O)O (stereo not given) | 14% | -29% | -10% | -3%
COc1cccc(NC(=O)C/C(C)=N/NC(=O)c2ccccc2Cl)c1 | -1% | -11% | -6% | 95%
Nc1ccc(Br)c2c1C(=O)c1ccccc1C2=O | -94% | -45% | -1% | ?
CCN(c1ccccc1)S(=O)(=O)c1ccc(Cl)c(NC(=O)Nc2ccc(Cl)cc2C#N)c1 | -7% | -47% | 1% | -2%
Cc1nnc(SCc2nnc(-c3ccccc3Br)o2)n1-c1ccccc1 | -3% | 5.6µM* | ? | 4%
C[C@@H]1CN([C@H](C)CO)C(=O)CCCn2nncc2CO[C@@H]1CN(C)C(=O)Nc1ccc(N2CCCCC2)cc1 | . | . | . | -7%
O=C(Nc1cc(Sc2ccccn2)cc([N+](=O)[O-])c1)c1cccc(Cl)c1 | 25% | -41% | 5% | -3%[11.6 µM]
O=C(c1ccc(S(=O)(=O)N2CCCC2)cc1)N1CCCCC1 | . | -6% | -8% | -11%
Cn1c(=O)c2c(nc(C(=N)SCC(=O)O)n2C)n(C)c1=O | 7.9µM* | . | . | .
Cc1nc(N2CCN(C(=O)c3cccs3)CC2)c2c3c(sc2n1)CCCC3 | -47% | 48% | 35µM* | -4%
COc1ccc(C(=O)NC(=S)Nc2ccc3[nH]c(=O)[nH]c3c2)cc1 | 8% | -14% | -6% | -5%
O=C(COC(=O)C12CC3CC(CC(C3)C1)C2)Nc1nc2c(F)c(F)c(F)cc2s1 | 9% | 10µM* | -1% | 2%
Cc1cc(NC(=O)C(C)Oc2ccccc2)no1 (stereo not given) | -1% | -9% | 0% | 7%
COc1ccc(S(=O)(=O)N2CCCC2CNC(=O)C(=O)NCc2ccccc2Cl)cc1 (stereo not given) | . | 28µM* | -18% | -6%
CCOC(=O)CCCc1sc(N)nc1-c1[nH]c(=O)[nH]c1C | ? | -5% | -12% | 1.5µM*
CN(Cc1c(O)ccc2c1oc(=O)c1ccccc12)C1CCCCC1 | 6% | -24% | -4% | 21µM*
S=c1sscc1-c1ccccc1 | . | . | . | 20µM*
COc1ccc(CNC(=O)COC(=O)c2cc(-c3ccco3)nc3ccccc23)cc1 | 5% | 10µM* | -5% | .
CCc1nc2ccc(C(=O)NCc3ccccc3OC)cn2c1N(C)Cc1ccc(N(C)C)cc1 | . | . | . | 14µM*
COc1ccc(NC(=O)C2CCN(S(=O)(=O)c3cccc4cccnc34)CC2)cc1 | -13% | 56µM* | 3% | -1%
SMILES | NS1 inh | AmpC no deterg | AmpC detergent | AMA1-RON2 inh
NNCc1ccccc1 | . | . | . | 32µM*
CCN(CC)c1ccc(/C=N/OCC(=O)N2CCCc3ccccc32)cc1 | -15% | 25% | -11% | 28µM*
CC1CC(C)CN(C(=O)C(Cc2ccccc2)n2cccc2)C1 (stereo not given) | 2% | 6% | 6% | -9%
CC(=O)C1=CN(Cc2ccccc2)CCC1=O | . | . | . | -3%
O=S(=O)(c1ccccc1)N1N=C(c2ccc(O)cc2)CC1c1ccco1 (stereo not given) | 3% | 14µM* | 1% | 0%
Cc1ccccc1NN1C(=O)C=CC1=O | 1% | 0.14µM* | 1% | 6%
COc1ccc(OC)c(NC(=O)c2nnn(Cc3ccc(Br)cc3F)c2N)c1 | -23% | 0.79µM* | ? | 9%
CC1CCN(c2ccccc2NC(=S)NC(=O)c2cccs2)CC1 | 9% | 10µM* | -3% | 61%
CSc1cccc(NC(=O)CCCOc2cc(=O)n(C)c3ccccc23)c1 | . | . | . | -5%
CCN(CC)CCC(c1cc(OC)c(OC)c(OC)c1)c1c(OC)cc(OC)c2c(C)cc(=O)oc12 (stereo not given) | 0% | 134% | 5% | -2%
O=C(NC1CCCCC1)C(CCc1ccccc1)N1CCc2ccccc2C1 (stereo not given) | . | . | . | -2%
CN(C)c1ccc2c(c1)C(=NO)c1ccccc1-2 | . | . | . | 25µM*
CN1CCN(c2cc(=O)n(Cc3ccc(F)cc3)c(=O)[nH]2)CC1 | -2% | 0.56µM* | 2% | 19%
COc1ccc2c(c1)C1(Nc3ccccc3-c3nc4ccccc4n31)C(=O)N2C (stereo not given) | 5% | -27% | -3% | -1%
O=C(NCc1cccnc1)Nc1ccc(Cl)cc1 | -8% | 0% | 1% | 10%
COc1ccc2c(c1)C(=O)[C@@H](O)[C@H](c1ccc(OC)c(Br)c1)O2 | 12% | -17% | -3% | 74%
Cc1ccc(-n2nnc(-c3ccnc4ccccc34)n2)cc1 | -4% | -2% | 8% | -2%
COc1ccc(NC(=O)C(=O)NNC(=O)C(C)Oc2ccc(Cl)cc2Cl)cc1 (stereo not given) | . | 32µM* | -9% | 95%
CN(C)S(=O)(=O)c1cc(NC(=O)CSc2nn(-c3ccc(Cl)cc3)c(=S)s2)ccc1Cl | ? | 14µM* | ? | 15%
Fc1ccc(CSc2nncn2NCc2ccccc2)cc1 | -14% | -4% | -3% | 13%
CN(C(=O)COC(=O)c1ccccc1SCC(=O)N1CCCC1)C1CCS(=O)(=O)C1 (stereo not given) | 2% | -12% | -2% | 5%
CC(Oc1ccccc1)C(=O)N=Nc1c(O)[nH]c2ccc([N+](=O)[O-])cc12 (stereo not given) | . | -44% | 5% | 32µM*
COc1cccc(CNc2ncnc3cc(OC)c(OC)cc23)c1 | 1% | 3.2µM* | 5% | 0%
N#CC1=C(N)Oc2c(c(=O)oc3ccccc23)C1c1cccnc1 (stereo not given) | -7% | -15% | -17% | 15%
O=c1cc(-c2ccc(C3CCCCC3)cc2)[nH][nH]1 | . | 14µM* | -6% | 43%
O=C(O)CSc1cc(-c2ccccc2)nc2ccccc12 | -5% | . | . | .
CCc1nc(Nc2ccc(N3CCN(C(C)=O)CC3)cc2)c2oc3ccccc3c2n1 | -42% | 183% | 35µM* | -12%
CCCCNC(=O)Oc1cc(CCl)on1 | . | -12% | ? | .
COc1ccc(NS(=O)(=O)c2cc([N+](=O)[O-])ccc2N/N=C/c2c(C)[nH]c3ccccc23)cc1 | . | . | . | -10%

Source: PubChem (National Center for Advancing Translational Sciences (NCATS))
